Source: PubChem BioAssay AID1159580 (chemical genetic matrix, 2015)
Out of some 5,500 compounds screened, about 2,000 (36%) were called active. Inconclusive results (about 18%) are left out. Cut-off read from the data, not from the text of the source: active = normalized growth mostly below about 0.91 (no sharp cut-off); inconclusive = no clear call, values can overlap the other calls; inactive = mostly above about 0.92. Some of the results follow.

Experiment: chemical genetic growth profiling, strain panel (AID 1159580);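 note: tested at 20 µM; growth read once vehicle control cultures reached saturation at 30 °C; 1 = growth at the plate median or of vehicle wells; lower values mean less growth of the strain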
Details: S. cerevisiae deletion strains, growth OD
[1] = locus YAR019C, strain CDC15, hits give low values
[2] = locus YBL105C, strain PKC1, hits give low values
[3] = locus YBR135W, strain CKS1, hits give low values
[4] = locus YBR136W, strain MEC1, hits give low values
[5] = locus YBR160W, strain CDC28, hits give low values
[6] = locus YDL017W, strain CDC7, hits give low values
[7] = locus YDL028C, strain MPS1, hits give low values
[8] = locus YDL101C, strain DUN1, hits give low values
[9] = locus YDL108W, strain KIN28, hits give low values
[10] = locus YDL132W, strain cdc53, hits give low values
[11] = locus YDL214C, strain PRR2, hits give low values
[12] = locus YDR052C, strain DBF4, hits give low values
[13] = locus YDR054C, strain cdc34, hits give low values
[14] = locus YDR226W, strain ADK1, hits give low values
[15] = locus YDR477W, strain SNF1, hits give low values
[16] = locus YER123W, strain YCK3, hits give low values
[17] = locus YER133W, strain GLC7, hits give low values
[18] = locus YFL009W, strain cdc4, hits give low values
[19] = locus YFL029C, strain CAK1, hits give low values
[20] = locus YFR003C, strain YPI1, hits give low values
[21] = locus YFR019W, strain FAB1, hits give low values
[22] = locus YFR028C, strain CDC14, hits give low values
[23] = locus YGR040W, strain KSS1, hits give low values
[24] = locus YGR052W, strain FMP48, hits give low values
[25] = locus YGR092W, strain DBF2, hits give low values
[26] = locus YHR030C, strain SLT2, hits give low values
[27] = locus YHR079C, strain IRE1, hits give low values
[28] = locus YHR082C, strain KSP1, hits give low values
[29] = locus YHR205W, strain SCH9, hits give low values
[30] = locus YIL147C, strain SLN1, hits give low values
[31] = locus YJL095W, strain BCK1, hits give low values
[32] = locus YJL128C, strain PBS2, hits give low values
[33] = locus YJL157C, strain FAR1, hits give low values
[34] = locus YJR016C, strain ILV3, hits give low values
[35] = locus YJR066W, strain TOR1 (second series), hits give low values
[36] = locus YJR066W, strain TOR1, hits give low values
[37] = locus YKL048C, strain ELM1, hits give low values
[38] = locus YKL067W, strain YNK1, hits give low values
[39] = locus YKL101W, strain HSL1, hits give low values
[40] = locus YKL193C, strain SDS22, hits give low values
[41] = locus YKL203C, strain TOR2, hits give low values
[42] = locus YLR113W, strain HOG1, hits give low values
[43] = locus YLR133W, strain CKI1, hits give low values
[44] = locus YLR403W, strain SFP1, hits give low values
[45] = locus YML070W, strain DAK1, hits give low values
[46] = locus YMR001C, strain CDC5, hits give low values
[47] = locus YMR205C, strain PFK2 (second series), hits give low values
[48] = locus YMR277W, strain FCP1, hits give low values
[49] = locus YNL006W, strain LST8, hits give low values
[50] = locus YNL020C, strain ARK1, hits give low values
[51] = locus YNL161W, strain CBK1, hits give low values
[52] = locus YNL183C, strain NPR1, hits give low values
[53] = locus YNL207W, strain RIO2, hits give low values
[54] = locus YNL222W, strain SSU72, hits give low values
[55] = locus YNL307C, strain MCK1 (second series), hits give low values
[56] = locus YOL078W, strain AVO1, hits give low values
[57] = locus YOL136C, strain PFK27, hits give low values
[58] = locus YOR061W, strain CKA2, hits give low values
[59] = locus YOR119C, strain RIO1, hits give low values
[60] = locus YOR231W, strain MKK1, hits give low values
[61] = locus YOR329C, strain SCD5, hits give low values
[62] = locus YPL031C, strain PHO85, hits give low values
[63] = locus YPL153C, strain RAD53, hits give low values
[64] = locus YPL204W, strain HRR25, hits give low values
[65] = locus YPL209C, strain IPL1, hits give low values
[66] = locus YPL256C, strain CLN2, hits give low values
[67] = locus YPR025C, strain CCL1, hits give low values
[68] = locus YPR106W, strain ISR1, hits give low values
[69] = locus YPR111W, strain DBF20, hits give low values
[70] = strain NNK1, hits give low values
[71] = strain TSCII, hits give low values

Measured: normalized growth

CC(C)(C)NC(=S)N/N=C\c1cc(Br)c(O)c(Br)c1
active: [26] 0.768
inactive: [1] 0.966 | [2] 0.969 | [3] 0.962 | [4] 0.965 | [5] 0.967 | [6] 0.966 | [7] 0.967 | [8] 0.959 | [9] 0.971 | [10] 0.955 | [11] 0.944 | [12] 0.971 | [13] 0.957 | [14] 0.946 | [15] 0.917 | [16] 0.917 | [17] 0.944 | [18] 0.962 | [19] 0.958 | [20] 0.971 | [21] 0.929 | [22] 0.952 | [23] 0.919 | [24] 0.968 | [25] 0.947 | [27] 0.926 | [28] 0.922 | [29] 0.938 | [30] 0.971 | [31] 0.875 | [32] 0.976 | [33] 0.957 | [34] 0.955 | [35] 0.932 | [36] 0.864 | [37] 0.951 | [38] 0.945 | [39] 0.927 | [40] 0.959 | [41] 0.897 | [42] 0.896 | [43] 0.928 | [44] 0.92 | [45] 0.959 | [46] 0.965 | [47] 0.949 | [48] 0.97 | [49] 0.965 | [50] 0.929 | [51] 0.969 | [52] 0.87 | [53] 0.964 | [54] 0.963 | [55] 0.898 | [56] 0.961 | [57] 0.938 | [58] 0.921 | [59] 0.932 | [60] 0.956 | [61] 0.969 | [62] 0.92 | [63] 0.953 | [64] 0.904 | [65] 0.966 | [66] 0.902 | [67] 0.966 | [68] 0.957 | [69] 0.955 | [70] 0.959 | [71] 0.965

Cc1cc(Br)c(O)c(/C=N\NC(=S)NC(C)(C)C)c1
inactive: [1] 0.98 | [2] 0.987 | [3] 0.971 | [4] 0.981 | [5] 0.978 | [6] 0.972 | [7] 0.972 | [8] 0.993 | [9] 0.969 | [10] 0.984 | [11] 0.922 | [12] 0.982 | [13] 0.98 | [14] 0.965 | [15] 0.91 | [16] 0.894 | [17] 0.879 | [18] 0.981 | [19] 0.973 | [20] 0.976 | [21] 0.959 | [22] 0.975 | [23] 0.893 | [24] 0.883 | [25] 0.823 | [27] 0.872 | [28] 0.97 | [29] 0.942 | [30] 0.981 | [31] 0.875 | [32] 0.952 | [33] 0.911 | [34] 0.99 | [35] 0.839 | [36] 0.899 | [37] 0.973 | [38] 0.934 | [39] 0.914 | [40] 0.98 | [41] 0.914 | [43] 0.917 | [44] 0.857 | [45] 0.917 | [46] 0.975 | [47] 0.944 | [48] 0.98 | [49] 0.98 | [50] 0.903 | [51] 0.975 | [52] 0.848 | [53] 0.976 | [54] 0.988 | [55] 0.893 | [56] 0.982 | [57] 0.947 | [58] 0.91 | [59] 0.967 | [60] 0.874 | [61] 0.988 | [62] 0.876 | [63] 0.906 | [64] 0.884 | [65] 0.981 | [67] 0.975 | [68] 0.987 | [69] 0.985 | [70] 0.982 | [71] 0.984
active: [26] 0.752 | [42] 0.782 | [66] 0.838

CNC(=S)N/N=C\c1cc(Br)cc(Br)c1O
inactive: [8] 0.912 | locus YHR087W, strain rtc3, hits give low values 0.944 | locus YLR058C, strain SHM2 (second series), hits give low values 1 | locus YMR219W, strain ESC1, hits give low values 0.956
active: locus YAL013W, strain DEP1, hits give low values 0.794 | locus YBR229C, strain ROT2, hits give low values 0.919 | locus YCL061C, strain MRC1, hits give low values 0.861 | locus YDL134C, strain PPH21, hits give low values 0.537 | locus YDR150W, strain NUM1, hits give low values 0.755 | locus YEL061C, strain CIN8, hits give low values 0.463 | locus YGR078C, strain PAC10, hits give low values 0.912 | locus YGR229C, strain SMI1, hits give low values 0.813 | [26] 0.237 | locus YJR043C, strain POL32, hits give low values 0.814 | locus YJR075W, strain HOC1, hits give low values 0.847 | locus YKL190W, strain CNB1, hits give low values 0.36 | locus YLR039C, strain RIC1, hits give low values 0.155 | locus YLR085C, strain ARP6, hits give low values 0.139 | locus YLR262C, strain YPT6, hits give low values 0.15 | locus YML094W, strain GIM5, hits give low values 0.586 | locus YMR263W, strain SAP30, hits give low values 0.743 | locus YMR307W, strain GAS1, hits give low values 0.252 | locus YNL153C, strain GIM3, hits give low values 0.875 | locus YNL298W, strain CLA4 (second series), hits give low values 0.311 | locus YNL322C, strain KRE1, hits give low values 0.817 | locus YNR030W, strain Alg12, hits give low values 0.274 | locus YPL055C, strain LGE1, hits give low values 0.485 | locus YPL241C, strain CIN2, hits give low values 0.522 | locus YPR135W, strain CTF4, hits give low values 0.334
